# Source: PubChem
# RORg inh: qHTS for inhibitors of ROR gamma transcriptional activity. AID 2551, 2010. hit rate 5.4% among 310,000. Nuclear receptor ROR-gamma (Mus musculus), P51450. Drosophila S2 Gal4-RORgamma UAS-luciferase reporter, 20 h. Potency, µM (doses to about 53.6 µM), for the others: top-dose activity change, negative = inhibition, most hits filed as inhibitors; also: nearly all actives have a fitted effect of over 60% in size
# Target sequence (P51450 whole entry, looked up, the tested form may be a part): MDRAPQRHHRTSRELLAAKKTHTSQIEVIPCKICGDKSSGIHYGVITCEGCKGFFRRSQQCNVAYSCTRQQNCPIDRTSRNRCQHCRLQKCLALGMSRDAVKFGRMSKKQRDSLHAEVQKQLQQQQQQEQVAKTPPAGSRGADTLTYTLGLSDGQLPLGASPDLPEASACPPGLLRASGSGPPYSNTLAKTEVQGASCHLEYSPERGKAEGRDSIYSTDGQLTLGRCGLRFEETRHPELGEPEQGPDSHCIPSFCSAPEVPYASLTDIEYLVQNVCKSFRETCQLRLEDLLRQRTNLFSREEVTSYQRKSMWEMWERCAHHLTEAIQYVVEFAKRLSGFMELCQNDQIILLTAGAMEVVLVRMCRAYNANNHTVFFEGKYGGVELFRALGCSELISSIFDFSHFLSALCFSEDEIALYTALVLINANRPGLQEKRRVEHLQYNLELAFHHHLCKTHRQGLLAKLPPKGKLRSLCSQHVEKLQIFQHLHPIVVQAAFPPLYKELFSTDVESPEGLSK
#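 In this cell-based reporter format, copper sulfate (700 uM final) drives Gal4–ROR gamma fusion expression from a metallothionein promoter in Drosophila Schneider cells; compounds preincubated 1 hr, reporter read after 20 hr at ambient temperature.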
# TDP1 inh: qHTS Assay for Inhibitors of Tyrosyl-DNA Phosphodiesterase (TDP1); Potency, µM (highest dose often 130 µM), inactives show top-dose activity change, negative = inhibition, usual class: inhibitors; hit rate 0.28% among 350,000; recombinant TDP1, AlphaScreen DNA substrate cleavage; AID 485290, 2010; also: nearly all actives have a fitted effect of over 40% in size
#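 Enzyme-compound mixtures sat 15 min at room temperature, followed by a 5 min reaction with 15 nM final substrate and 10 min with AlphaScreen beads. Recombinant human Tdp1 was used at 1 nM final.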
# VP16 counter: VP16 counterscreen qHTS for inhibitors of ROR gamma transcriptional activity; Drosophila S2 Gal4-VP16 UAS-luciferase, luminescence, 20 h; Potency, µM (doses to about 53.6 µM), without a hit: at the highest dose activity, negative = inhibition, actives largely listed as inhibitors; hit rate 3.5% among 310,000; AID 2546, 2010;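 also: Gal4-VP16 expression switched on by copper sulfate through the metallothionein promoter; nearly all actives have a fitted effect of over 50% in size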
# DT40 TDP1 CPT: qHTS for Inhibitors of human tyrosyl-DNA phosphodiesterase 1 (TDP1): qHTS in cells in presence of CPT. chicken DT40 Tdp1-/-;hTDP1 cells + 20 nM CPT, ATP luminescence, 48 h. Potency, µM (titrated, usually from 46.2 µM), inactives show at the top dose activity change, negative = growth inhibition, hits mostly inhibitors. hit rate 12% among 420,000. AID 686979, 2013; also: nearly all actives have a fitted effect of over 55% in size
#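 Chicken DT40 Tdp1-/- cells stably complemented with human TDP1 were seeded at 400 cells/well in medium containing 20 nM camptothecin, exposed to pin-transferred compounds, and grown at 37 °C for at least 48 hr. Viability was read as ATP luminescence.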
# DT40 TDP1 no CPT: qHTS for Inhibitors of human tyrosyl-DNA phosphodiesterase 1 (TDP1): qHTS in cells in absence of CPT; DT40 Tdp1-/- hTDP1 cells, no CPT, ATP luminescence, 48 h; Potency, µM (doses to about 46.2 µM), without a hit: at the top dose activity change, negative = growth inhibition, actives largely listed as inhibitors; hit rate 15% among 420,000; also: nearly all actives have a fitted effect of over 55% in size
#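 Stably hTDP1-transfected Tdp1-null chicken DT40 cells were treated with library compounds minus camptothecin and grown for at least 48 hr at 37 °C, after which cellular ATP was quantified by luminescence.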
# An asterisk follows results filed as active; ? = inconclusive; / = no result shown; [ ] = dose if it differs, or a comment. A selection: hits, their analogues and other compounds. The true share with any hit is near 19%. Calls follow the shape of the dose curve; as a rule, active = well fitted curve in the direction sought with a large enough effect; inconclusive = small, poorly fitted or top-dose-only effect, or another doubt; inactive = no such curve, though single readings can be large; an effect the other way counts as inactive or inconclusive. % is scaled to controls: 0 for no effect and ±100 for the full control effect; potency is read from the fitted curve at half-maximal effect.
SMILES,RORg inh,TDP1 inh,VP16 counter,DT40 TDP1 CPT,DT40 TDP1 no CPT
CCOC(=O)Cc1csc(NC(=O)COc2ccc(C)c(C)c2)n1,19%,6%,?,-14%,-21%
CCCN(C(=O)Cn1cnc2onc(-c3ccc(F)cc3)c2c1=O)c1cccc(Cl)c1,/,0%,/,?,?
C=CCn1cc(/C=N/NC(=O)COc2cccc3cccnc23)c2ccccc21,12%,8%,-4%,15µM*,16µM*
O=C(CN1C(=O)NC2(CCCCCC2)C1=O)c1ccccc1,?,2%,27%,?,-15%
COc1ccc(OC)c(CNc2ncnc3c2nc2n3CCCC2)c1,/,7%,/,13µM*,?
CCOc1ccccc1NC(=S)NC1CC2CCC1C2 (centres undefined),2.8µM*,/,7.1µM*,?,21µM*
CCc1cc2c(=O)c(-c3nc4ccccc4n3C)coc2c(CN2CCCC(C)C2)c1O (centres undefined),0%,/,9%,?,9.2µM*
O=C(NC1CC1)C1CCN(C(=O)c2ccccc2Cl)CC1,1%,/,-3%,-4%,-14%
CCOc1ccccc1NC(=O)CS(=O)(=O)c1cn(CC(=O)N2CCOCC2)c2ccccc12,-26%,3%,9%,2%,-16%
COC(=O)CSc1ccc2nnc(CCNS(=O)(=O)c3ccccc3)n2n1,1%,1%,4%,2%,1%
O=C(O)/C=C/C(=O)N1Cc2cc3ccccc3nc2C1,3%,35µM*,-7%,0%,-5%
CCOC(=O)N1CCC(NC(=O)Cn2ncc3c2-c2cc(C)ccc2OC3)CC1,8%,0%,0%,-2%,?
CCn1c(CCc2ccccc2)n[nH]c1=S,8.9µM*,5%,?,-7%,?
S=c1[nH]nc(-c2ccccc2)n1/N=C/c1ccc(Cl)cc1,1.1µM*,/,?,-28%,-25%
CC1=C(C(=O)Nc2ccc(C)cc2C)C(c2ccccc2F)n2nc(SCC(=O)c3ccc(C)cc3)nc2N1 (centres undefined),/,-1%,/,18µM*,15µM*
CC(Sc1ccc(Cl)cc1)C(=O)NCC(c1ccco1)N1CCCCC1 (centres undefined),/,0%,/,?,?
Cc1cccc(CSc2ncc(Cl)c(C(=O)Nc3nc4ccc(F)cc4s3)n2)c1,/,5%,/,-29%,-27%
Nc1nc2ccccc2n1S(=O)(=O)c1ccc([N+](=O)[O-])cc1,/,/,/,29µM*,21µM*
COc1cc(NC(=S)NCCCN2CCOCC2)c(OC)cc1Cl,-23%,3%,5%,0%,-9%
O=C(NCc1ccccc1Cl)c1ccc2oc(=O)n(Cc3ccccc3)c2c1,/,4%,/,?,?
O=C(Nc1ccc2c(c1)OCO2)C1CCCN1C(=O)Nc1ccccc1F (centres undefined),9%,7%,0%,7%,-7%
COC(=O)Cc1ccc(NC(=S)N2CCN(c3cc(Cl)ccc3C)CC2)cc1,13µM*,6%,?,?,?
Cc1ccc(SC(CC(=O)c2ccc(F)cc2)C(=O)O)cc1 (centres undefined),?,/,-72%,?,26µM*
Cc1nn(-c2ccccc2)c(N)c1C1(O)C(=O)Nc2ccccc21 (centres undefined),10%,5%,0%,-4%,2%
CCN(CC)CC(=O)N1c2ccccc2Sc2ccc(Cl)cc21,-43%,2%,2%,-11%,-25%
SMILES,RORg inh,TDP1 inh,VP16 counter,DT40 TDP1 CPT,DT40 TDP1 no CPT
CC(=O)c1c(C)oc2ccc(N(C(=O)Oc3ccccc3)S(=O)(=O)c3ccccc3)cc12,/,2%[12.3 µM],/,?,10µM*
CCOc1cc(N2CCOCC2)c(OCC)cc1NC(=O)c1ccc(S(=O)(=O)N(C)C)cc1,-29%,2%,-1%,?,?
CCC(=O)NC(=S)Nc1ccc(NC(=O)c2ccc([N+](=O)[O-])cc2)cc1,-24%,0%,-6%,-12%,?
CN(/N=C\c1ccc(O)c(O)c1)c1nc(-c2ccccc2)cc(-c2ccccc2)n1,2.5µM*,8%,3.2µM*,0.82µM*,1.5µM*
Clc1ccc(CON/C=N/c2ncnc3sccc23)c(Cl)c1,-4%,6%,?,13µM*,10µM*
Cc1cccc(C)c1-n1nnnc1-c1nc2cc3ccccc3cc2[nH]c1=O,/,/,/,0.52µM*,0.73µM*
O=C(/C=C/c1ccco1)NC(=S)Nc1ccccc1O,11µM*,1%,?,?,18µM*
Cc1cccc(-c2c3c(=O)n(C)c(=O)n(C)c3cn2C2CCCCC2)c1,-16%,6%,3%,?,16µM*
Cc1cc(C)cc(NC(=O)C2CCCCN2S(=O)(=O)c2ccccc2)c1 (centres undefined),/,/,/,21µM*,13µM*
CCN(CC)CCNC(=O)c1ccc(CSc2nc3ccncc3n2Cc2cccc(F)c2)cc1,/,5%,/,?,?
Cc1cc(C(=O)CSc2n[nH]c(N)n2)c(C)n1-c1ccccc1,?,7%,-7%,?,-21%
O=C(c1ccccc1)c1ccc2nc(-c3ccco3)c(-c3ccco3)nc2c1,21%,-8%,?,21µM*,21µM*
CCc1nc2c(OCc3ccc(OC)cc3)cccn2c1N(C)C(=O)c1ccco1,/,/,/,-24%,?
Cc1ccc2ccc3cc(C(=O)Nc4ccc(C)c(F)c4)nc3c2[nH]1,/,-4%,/,?,16µM*
CS(=O)(=O)N(CC(=O)NCc1ccco1)Cc1ccc(Cl)cc1,-15%,-2%,9%,8%,0%
COc1ccc(C2=CC(=O)C[C@H](c3ccc(F)cc3)C2)cc1F,/,0%,/,21µM*,?
CCN1C(=O)/C(=C\c2ccncc2)SC1=S,20%,4%,5%,-17%,-29%
CCCN1CNC(=S)N(c2cc(C)ccc2C)C1,13µM*,5%,11µM*,-6%,-9%
Cc1ccccc1N(C(=O)c1snc(C(N)=O)c1N)C(C(=O)NCC1CCCO1)c1ccc(F)cc1 (centres undefined),8%,4%,-10%,15µM*,10µM*
CCCc1ccc(C(=O)O/N=C(\N)c2ccccn2)cc1,13µM*,3%,11µM*,?,-29%
